{"source": "PubChem BioAssay AID463173", "about": "(ICCB-Longwood Screening Facility, Harvard Medical School, 2010)", "note": "In all, about 52,000 compounds went through this assay and about 4,300 (8.3%) were called active. The full list was thinned out, with actives kept by preference. A number with no mark means an inactive call. Rule as the data show it: active = survival mostly below about 52% (no sharp cut-off); inactive = mostly above about 56%."}
{"tested_on": "DeltatarO mutant", "assay": "S. aureus survival, RN4220 and DeltatarO strains – OD600, teichoic acid synthesis inhibitors, primary screen (AID 463173)", "conditions": "S. aureus RN4220 wild type/DeltatarO growth, OD600, 18 h, stronger effect = lower value, screened at 18.75 µg/mL (by protocol)"}
{"compound": "CCCOc1ccccc1C(=O)N1CCC(c2nc3ccccc3s2)CC1", "survival": "63%"}
{"compound": "Cc1cccc(Oc2nc3c(c(=O)n(C)c(=O)n3C)n2Cc2ccccc2)c1C", "survival": "53%"}
{"compound": "COCCCNC(=O)CSc1nc2cc3c(cc2c(=O)n1CCCC(=O)NCc1ccc2c(c1)OCO2)OCO3", "survival": "84%"}
{"compound": "Cc1ccc2c(CC(=O)N(Cc3ccc(N(C)C)cc3)Cc3ccco3)coc2c1C", "survival": "45% (active)"}
{"compound": "Cc1ccc(S(=O)(=O)n2nc(-c3ccccc3)nc2NCc2ccccc2Cl)cc1", "survival": "85%"}
{"compound": "COc1cccc(-c2cc(C(=O)Nc3ccc(F)cc3)[nH]n2)c1", "survival": "73%"}
{"compound": "CCOc1ccc(-n2c(=O)c3c(C)c(C(=O)N(C)C)sc3n(CC(=O)Nc3c(C)cc(C)cc3C)c2=O)cc1", "survival": "72%"}
{"compound": "CCN(CC)c1ccc2cc(C(=O)Nc3ccc(NC(C)=O)cc3)c(=O)oc2c1", "survival": "94%"}
{"compound": "O=C(Cc1ccc(F)cc1)NCCc1csc(-c2cccc(F)c2)n1", "survival": "88%"}
{"compound": "CCC(C(=O)NCc1ccccc1Cl)n1nc(C)c2sc3ccccc3c2c1=O", "note": "(configuration not stated)", "survival": "103%"}
{"compound": "COC(=O)c1ccc(NC(=O)CSc2ccc(-c3cccs3)nn2)cc1", "survival": "85%"}
{"compound": "COc1cccc(-c2cc(C(=O)Nc3ccn(Cc4ccc(C)cc4)n3)no2)c1", "survival": "33% (active)"}
{"compound": "O=C(Nc1ccc(C(=O)N2CCN(c3ccccc3)CC2)cc1)c1nsc2ccccc12", "survival": "-1% (active)"}
{"compound": "COc1cccc(CNC(=O)Cn2c(=O)cc(C(F)(F)F)c3c(C)nn(C)c32)c1OC", "survival": "90%"}
{"compound": "Cc1cc(=O)n(Cc2ccc(Cl)cc2)c2c1c(C)nn2-c1ccccc1", "survival": "126%"}
{"compound": "O=S(=O)(NCC(c1cccs1)S(=O)(=O)c1ccccc1)c1ccc(F)cc1", "note": "(configuration not stated)", "survival": "46% (active)"}
{"compound": "CCOc1cc2sc(N3CCC(C(=O)Nc4ccccc4Cl)CC3)nc2cc1Br", "survival": "77%"}
{"compound": "COc1cccc(C(=O)c2cn(CC(=O)Nc3cccc(C)c3C)c3nc(C)ccc3c2=O)c1", "survival": "67%"}
{"compound": "CCOC(=O)c1cc(-c2ccc(OC)c(S(=O)(=O)NC3CCCCC3)c2)on1", "survival": "89%"}
{"compound": "Cc1ccc(C(=O)N(Cc2ccco2)Cc2ccco2)cc1", "survival": "61%"}
{"compound": "CCSc1nc2c([nH]c3ccccc32)c(=O)n1-c1ccc(OC)cc1", "survival": "46% (active)"}
{"compound": "Cc1ccc(-n2c(-c3ccc(Br)cc3)nc3c(cnn3-c3ccccc3)c2=O)cc1", "survival": "39% (active)"}
{"compound": "COc1ccccc1C1C=C(c2ccc(Cl)cc2)Nc2nc(-c3ccc(Cl)cc3)nn21", "note": "(configuration not stated)", "survival": "59%"}
{"compound": "CSc1ncc2c(n1)-c1ccccc1N(Cc1ccc(Cl)cc1)S2(=O)=O", "survival": "98%"}
{"compound": "COc1ccc(CCNC(=O)CCS(=O)(=O)c2cc(Br)cc3c2N(C(C)=O)CC3)cc1OC", "survival": "53%"}
{"compound": "CC(=O)N1CCc2c(sc3c2c(=O)n(CCc2ccccc2)c(=O)n3CC(=O)Nc2ccccc2F)C1", "survival": "55%"}
{"compound": "Cc1ccc(CNC(=O)CN(c2ccc(Cl)cc2Cl)S(=O)(=O)c2ccccc2)cc1", "survival": "47%"}
{"compound": "Cc1ccc2occ(CC(=O)Nc3ccc(S(=O)(=O)N4CCCC(C)C4)cc3)c2c1", "note": "(configuration not stated)", "survival": "58%"}
{"compound": "Cc1ccc(C(=O)c2oc3ccccc3c2NC(=O)c2cc(-c3ccccc3)on2)cc1", "survival": "77%"}
{"compound": "Cc1ccccc1CN1c2ccccc2-c2nc(SCC(=O)Nc3cc(F)ccc3F)ncc2S1(=O)=O", "survival": "89%"}
{"compound": "COc1cccc(/C=N/NC(=O)c2cccc(C)c2)c1O", "survival": "2% (active)"}
{"compound": "CCN(CC)S(=O)(=O)c1ccc2nc(NC(=O)c3ccccc3OC)sc2c1", "survival": "89%"}
{"compound": "COc1ccccc1CCNC(=O)c1cccn1-c1nnc(N2CCCCC2)s1", "survival": "95%"}
{"compound": "COc1ccc(CNC(=O)c2ccc3c(Cl)c4c(nc3c2)CCCC4)c(OC)c1", "survival": "92%"}
{"compound": "COc1ccc(OC)c(NC(=O)Cn2cc(C(=O)c3cccs3)c3ccccc32)c1", "survival": "50%"}
{"compound": "COc1ccc(CNC(=O)Cn2ccc3cc(S(=O)(=O)N4CCCCC4)ccc32)c(OC)c1", "survival": "72%"}
{"compound": "Cc1ccccc1CS(=O)(=O)Cc1ccc(C(=O)NCCc2ccccc2)o1", "survival": "86%"}
{"compound": "O=C1CCCc2cc(S(=O)(=O)N3CCCC(C(=O)Nc4ccc(F)c(Cl)c4)C3)ccc2N1", "note": "(configuration not stated)", "survival": "70%"}
{"compound": "CCn1c2ccccc2c2cc(CN3CCN(Cc4ccc(Br)cc4)CC3)ccc21", "survival": "-1% (active)"}
{"compound": "CC(Oc1ccccc1)C(=O)Nc1ccc(OCc2cc(=O)n3ccsc3n2)cc1", "note": "(configuration not stated)", "survival": "76%"}
{"compound": "CC(=O)Nc1c(C)nn(-c2ccccc2)c1N1CCC(C(=O)NCc2ccc(F)cc2)CC1", "survival": "-1% (active)"}
{"compound": "CNC(=O)c1ccc(Nc2nnc(-c3ccc(C)c(S(=O)(=O)N4CCCCC4)c3)c3ccccc23)cc1", "survival": "54% (active)"}
{"compound": "COc1ccccc1C(=O)N1CCC(c2c[nH]c3ccccc23)(c2c[nH]c3ccccc23)CC1", "survival": "98%"}
{"compound": "Clc1ccc(CNc2nc3ccccc3c3nc(-c4cccnc4)nn23)cc1", "survival": "80%"}
{"compound": "COc1ccc(OCCn2cnc3ccccc32)cc1", "survival": "85%"}
{"compound": "CCOC(=O)c1ccc(NC(=O)c2c(NCc3sccc3C)sc3c2CCCCC3)cc1", "survival": "78%"}
{"compound": "COc1ccc(Nc2ncc(C(=O)Nc3cccc(OC)c3)c3ccccc23)cc1", "survival": "106%"}
{"compound": "O=C(CSc1nnc(-c2cccc(Cl)c2)o1)N1CCc2ccccc21", "survival": "85%"}
{"compound": "CC1=C(C(=O)Nc2ccc(Cl)cc2)C(c2cccs2)n2nc(SCc3cccc(C)c3)nc2N1", "note": "(configuration not stated)", "survival": "88%"}
{"compound": "Cc1cccc(Cc2c(C)nc3nc(SCC(=O)NCc4ccccc4)nn3c2C)c1", "survival": "40% (active)"}
{"compound": "CCOc1ccc(NC(=O)CNS(=O)(=O)c2ccc(Br)s2)cc1", "survival": "49%"}
{"compound": "CC(=O)Nc1ccc(NC(=O)c2ccc(COc3ccc(Cl)cc3Cl)o2)cc1", "survival": "46% (active)"}
{"compound": "O=C(N/N=C/c1ccc(F)cc1)c1ccc(NC(=O)C2CC2)cc1", "survival": "105%"}
{"compound": "O=C(CSc1c2c(nc3cc(Cl)ccc13)CCCC2)NCc1ccccc1Cl", "survival": "75%"}
{"compound": "COc1ccc(C2C=C(c3ccccc3)Nc3nc(NC(=O)/C=C/c4ccccc4OC)nn32)cc1", "note": "(configuration not stated)", "survival": "52% (active)"}
{"compound": "Cc1c(C(=O)N2CCCC2)oc2c1-c1nn(CC(=O)NCc3cccc(Br)c3)cc1CC2", "survival": "75%"}
{"compound": "O=C(c1cccn1-c1nnc(N2CCCCC2)s1)N1CCN(c2ccc(Cl)cc2)CC1", "survival": "69%"}
{"compound": "C#CCn1c(C2CC(=O)N(c3ccc(OC)cc3)C2)nc2ccccc21", "note": "(configuration not stated)", "survival": "78%"}
{"compound": "COc1ccc(NC(=O)c2c(C)oc3ccc(O)c(CN4CCN(Cc5ccccc5)CC4)c23)cc1", "survival": "56%"}
{"compound": "Cc1ccc(C(=O)c2cn(Cc3cccc(C)c3)c3nc(C)ccc3c2=O)cc1", "survival": "54%"}
{"compound": "O=C(NC1CCS(=O)(=O)C1)Sc1ccccc1", "note": "(configuration not stated)", "survival": "96%"}
{"compound": "Cc1cc2ncn(CCCCOc3ccccc3)c2cc1C", "survival": "-4% (active)"}
